From PubChem
FBW7 act = FBW7 E3 ligase activators, primary screen, biochemical, AlphaScreen, human; F-box/WD repeat-containing protein 7 (Homo sapiens), Q969H0; AlphaScreen FBW7–phospho-cyclin E peptide binding, activator screen; normalized activity (activation), % at 26.1 µM; 0.13% of 650,000 active; AID 1259310, 2017; in the data active means normalized activity above about 1.9%;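 further: purified mutant Fbw7 with reduced substrate affinity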
TEAD-YAP inh = TEAD-YAP interaction inhibition, primary screen, TEAD-YAP interaction inhibitor project, luminescence, HEK-TIYL cells; 1.4% of 640,000 active; inhibition, % at 9.12 µM; TEAD-Gal4/YAP UAS-luciferase luminescence; in the data active means inhibition above about 32%
MITF primary = MITF inhibitors, primary screen, biochemical, AlphaScreen, human | Microphthalmia-associated transcription factor (Homo sapiens), O75030 | AlphaScreen MITF homodimerization, bead proximity signal | AID 1259374, 2018 | 0.91% of 650,000 active | inhibition, % at 2.6 µM; in the data active means inhibition above about 50%
GPR151 activ = activators of human GPR151, primary screen, cell-based, PathHunter beta-arrestin, luminescence; G-protein coupled receptor 151 (Homo sapiens), Q8TDV0; PathHunter beta-arrestin GPR151 cells; activation, % at 11.2 µM; 1% of 650,000 active; AID 1508602, 2020; in the data active means activation above about 4.9%
GPR151 confirm = GPR151 activators, triplicate retest, confirmation, cell-based, PathHunter beta-arrestin, luminescence; shares compounds with GPR151 activ; GPR151 PathHunter beta-arrestin cells, 90 min; % of EA-reagent control over plate median; activation, % at 11.2 µM; 6,700 tested, under 10 active;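 active means mean percent activation across replicates above the confirmation screen cutoff of 4.91%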
GPR119 counter = GPR119 activators in beta-arrestin cells, counter-screen for GPR151 activator project, cell-based, PathHunter beta-arrestin, luminescence, triplicate | shares compounds with GPR151 activ | 90 min; 0 = compound-well median, 100 = enzyme-acceptor control | activation, % at 11.2 µM | 0.3% of 6,700 active | AID 1508611, 2020;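 active means mean percent activation in the counterscreen above 29.09%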;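 further: counterscreen on off-target GPR119 to flag nonselective hits from the GPR151 activator screen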
Numbers stand for hits; . = inactive; / = no result shown. In the library only some 3.5% were active in any assay of this set; here they are far more common.

SMILES	FBW7 act	TEAD-YAP inh	MITF primary	GPR151 activ	GPR151 confirm	GPR119 counter
CC(CCc1ccccc1)NC(=O)c1cnccn1 (stereo unspecified)	.	.	.	.	/	/
COc1ccccc1C(=O)OCC(=O)Nc1ccc(C#N)cc1	.	.	.	6.1	.	.
Cc1ccc(-n2nc3c(c2NC(=O)c2cccc(F)c2)CS(=O)C3)c(C)c1 (stereo unspecified)	.	.	.	5.9	.	.
COc1cc(/C=N/Nc2ccc3nnc(C)n3n2)ccc1O	.	.	.	8.9	.	.
CC(=O)Nc1ccccc1NC(=O)C(C)Oc1cccc(C)c1 (stereo unspecified)	.	.	.	27	.	.
CCCN1CCC(Oc2cccc(C(=O)NCCOC)c2)CC1	.	.	.	.	/	/
CN1C(=O)c2ccccc2CC1(C)C	.	.	.	.	/	/
COc1cccc(C(=O)NCc2nnc(SCC(=O)N3N=C(c4cccs4)CC3c3ccc(C)cc3)n2CCc2ccccc2)c1 (stereo unspecified)	.	.	.	.	/	/
COc1ccc(-c2cnn3c(N4CCC[C@H]4CO)ccnc23)cc1OC	.	.	.	.	/	/
COc1cccc(CC2(CO)CCN(C(=O)CN3CCCC(c4ccccc4)C3)CC2)c1 (stereo unspecified)	.	.	.	5.2	.	.
CCn1c(C)[n+](CC)c2ccc(S(=O)(=O)C(F)F)cc21	.	.	.	.	/	/
COC(=O)CN1C(=S)N(c2ccc(OC)cc2)C(=O)/C1=C/c1cc(OC)ccc1OC	.	.	.	.	/	/
Cc1cccc(NC(=O)C(c2ccc(Cl)cc2Cl)N2CCC2=O)c1 (stereo unspecified)	.	.	.	7.8	.	.
COc1cc(C(=O)CC2(O)C(=O)Nc3ccccc32)cc(OC)c1OC (stereo unspecified)	.	.	.	.	/	/
COc1cn(CC(=O)Nc2cc(C)cc(C)c2)c(CSc2nccc(C)n2)cc1=O	.	.	.	14.7	.	.
O=C(N/N=C/c1cccc(O)c1)c1cccnc1	.	.	.	5.8	.	.
O=[N+]([O-])c1ccc(Oc2ccc(S(=O)(=O)Nc3ccc(F)cc3)cc2)cc1	.	35.5	.	7.5	.	.
Cc1ccc2nc(NC(=O)Cn3ncc4ccccc43)sc2c1	.	.	.	.	/	/
O=C(CCCC(=O)N/N=C/c1cccc([N+](=O)[O-])c1)N/N=C/c1cccc([N+](=O)[O-])c1	.	.	.	14.1	.	.
CCCCn1c(CNC(=O)c2ccc(OC)cc2)nnc1SCC(=O)OCC	.	.	.	6.4	.	.
O=C(Cn1cc(/C=C/c2nc(O)c([N+](=O)[O-])c(=O)[nH]2)c2ccccc21)Nc1ccc(F)cc1	.	.	.	5.5	.	.
Cc1ccc(S(=O)(=O)N(CC(=O)NCC(C)C)C2CCCCC2)cc1	.	.	.	.	/	/
O=C(CCC(=O)Nc1ccc(Br)cc1)N/N=C/c1ccc(F)cc1	.	.	.	6.4	.	.
COc1ccccc1OCC(=O)Oc1ccc(C(C)=O)cc1	.	.	.	.	/	/
O=C(Nc1ccccc1F)C1CCN(C(=O)Cc2ccccc2)CC1	.	.	.	5.4	.	.
SMILES	FBW7 act	TEAD-YAP inh	MITF primary	GPR151 activ	GPR151 confirm	GPR119 counter
CN(C(=O)c1ccc(F)cc1)c1ccccc1C(=O)NCc1ccccc1	.	.	.	9.0	.	.
COc1cccc(NC(=O)Cc2ccc(F)cc2)c1	.	.	.	.	/	/
CCN(CC)C(=O)c1cn(CCC#N)nc1-c1ccc(OC)c([N+](=O)[O-])c1	.	.	.	21	.	.
CC(C)(C)C(=O)N1CCc2nc3ccccn3c(=O)c2C1	.	.	.	6.8	.	.
Nc1cc[n+](CC(=O)c2ccccc2)cc1	.	.	.	7.1	.	.
CCOCCN1C(=O)C(=O)c2ccccc21	.	.	.	.	/	/
Cc1nc(NCCC#N)cc(-c2cncc(-c3cccs3)c2)n1	.	.	.	.	/	/
COc1cc(/C=C2/C(=O)NC(=O)N(c3ccc(Cl)cc3)C2=O)cc(OC)c1O	.	.	.	16	.	.
COCCn1c(SCc2ccc(F)cc2)nc2c([nH]c3ccccc32)c1=O	.	.	.	.	/	/
CN(C)c1ccc(CN2CCC3(CC2)CC3C(=O)NCCc2ccccn2)cc1 (stereo unspecified)	.	.	.	.	/	/
CC(C)N(C(=O)c1cc([N+](=O)[O-])cc([N+](=O)[O-])c1)C(C)C	.	.	.	.	/	/
CC(=O)Nc1ccc(C2OC3=C(C(=O)CC(C)(C)C3)C(N)=C2C#N)cc1 (stereo unspecified)	.	.	.	5.6	.	.
